# H9c2 TAG inh = inhibitors of triacylglycerol accumulation, primary screen, cell-based, uHTS, fluorescence, H9c2; H9c2 cells, Nile Red lipid (TAG) fluorescence; cells loaded with 200 µM oleic acid; hit rate 0.66% among 230,000; inhibition, % at 12.5 µM;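 active = pattern-corrected inhibition of lipid staining of at least 50% with the nuclear-stain viability signal not falling by more than 50%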;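 also: 0% = DMSO wells and 100% = triacsin C control wells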
# NadD block = inhibitors of S. aureus NadD, primary screen, biochemical, colorimetric, uHTS | inhibition, % at 20 µM | purified NadD enzyme, colorimetric absorbance read-out | Nicotinate-nucleotide adenylyltransferase NadD (Staphylococcus aureus N315) | hit rate 0.78% among 360,000; in the data active = inhibition above about 26%
# aDG glyco act = activators of alpha-DG glycosylation, primary screen, uHTS, Pro5-aDG cells, AlphaScreen; alpha-DG glycosylation AlphaScreen (IIH6); 0% Pro5, 100% B10-LARGE cell signal; AID 624168, 2012; hit rate 0.22% among 360,000; activation, % at 10 µM;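 active = activation of at least 8% versus controls, or a plate z-score of at least 8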;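 also: Pro5 are CHO cells carrying HIG-tagged alpha-DG that lacks glycosylation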
# MPTP inh = mitochondrial permeability transition pore inhibitors, primary screen, biochemical, isolated mouse mitochondria, absorbance; Ca2+ swelling absorbance, 30 min; inhibition, % at 10 µM; hit rate 1.4% among 360,000; AID 602449, 2012;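 active = inhibition of 50% or more, scaled per plate between neutral and stimulator controls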;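 also: 0% = DMSO wells given calcium and 100% = 1 mM EGTA wells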
# MPTP counter = fluorescence retest of MPTP screen hits in isolated mitochondria, single concentration; AID 624504, 2012; shares compounds with MPTP inh; membrane potential, Rhodamine 123 fluorescence; inhibition, % at 10 µM; hit rate 78% among 5,000; in the data active = inhibition above about 22%;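 also: 0% = DMSO vehicle and 100% = positive control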
# MPTP swell DR = mitochondrial permeability transition pore inhibitors, dose response, biochemical, absorbance, uHTS hits; shares compounds with MPTP inh; isolated mitochondria swelling; IC50, µM; hit rate 58% among 780; in the data active = IC50 below about 20 µM
# MPTP cs DR = fluorescent counter-screen in isolated mitochondria, dose response, counter-screen for MPTP inhibitor project, biochemical, fluorescence, uHTS hits. shares compounds with MPTP inh. isolated mitochondria counterscreen, fluorescence read-out. IC50, µM. hit rate 49% among 780. AID 651564, 2012; in the data active = IC50 below about 80 µM
# Active calls of the source: *; i = inactive; / = no result shown; ! = not active in a repeat. Only some compounds are listed: those with a hit (about 2.7% of all), similar ones and a draw of the others.
SMILES,H9c2 TAG inh,NadD block,aDG glyco act,MPTP inh,MPTP counter,others
COc1ccc(CNCC(O)COc2cccc3c2OC(C)(C)C3)cc1 (configuration not stated),-1.1,-7.9,0.9,74.9*,46.4*,
CCOC(=O)c1sc(NC(=O)CSc2nc3ccccc3o2)c(C(=O)OCC)c1C,/,-2.4,0.5,3.4,/,
CC(=O)N1CCN(c2ccc([N+](=O)[O-])cc2)CC1,-18.2,1.9,0.2,0.0,/,
O=C(NCCCCc1ccccc1)Nc1cccc(F)c1,-11.7,-5.0,0.3,56.5*,95.9*,
OCCN1CCN(CC/C=C2/c3ccccc3Sc3ccc(C(F)(F)F)cc32)CC1,-6.7,-2.4,0.3,90.7*,-12.7,
O=C(NCCCl)Nc1cccc(Br)c1,11.4,0.9,0.2,-0.3,/,
Cc1cccc(S(=O)(=O)C(C#N)c2nc3ccccc3nc2N2CC(C)OC(C)C2)c1 (configuration not stated),/,-0.2,0.1,55.7*,71.2*,
CCCc1nc2cc(C)c(Br)c(C)n2c1Cc1ccccc1OC,/,3.5,0.0,4.4,/,
CCN1C(=O)CSC1=Nc1ccccc1Cl,-14.8,-6.4,0.0,-0.8,/,
Cn1nc(CC(=O)Nc2ccc(N3CCN(C(=O)OC(C)(C)C)CC3)cc2)c2ccccc2c1=O,-28.1,-5.2,3.5,101.1*,74.0*,
CCOC(=O)c1c(C)[nH]c(C(=O)OC(C)C(=O)Nc2ccc(C)cc2)c1C (configuration not stated),-10.6,4.7,0.0,2.5,/,
c1ccc2sc(NC3=NCN(C4CCCCCC4)CN3)nc2c1,/,0.0,4.4*,94.7*,20.0,
COC(=O)C1=C(C)N(Cc2ccccc2)C(=NCC(C)C)N[C@H]1c1cccc(C(F)(F)F)c1,/,4.2,-0.6,86.0*,-1.6,
Cc1cc(C)n(CCNC(=O)c2cc(COc3ccc4ncccc4c3)on2)n1,-6.6,-5.8,0.3,63.4*,37.3*,
COc1ccccc1NC(=O)c1cc(-c2ccc(C)o2)nc2ccccc12,/,0.6,-0.3,-0.2,/,
Cc1cc(Br)cc(/C=N/NC(=O)c2ccc3c(c2)OCO3)c1O,/,5.4,0.2,65.2*,49.1*,
OCCN1CCN(C(=S)Nc2cccc(C(F)(F)F)c2)CC1,12.4,-1.8,0.1,94.4*!,82.1*,
O=C(Cc1ccccc1)NC(NC(=S)Nc1cc(Cl)ccc1Cl)C(Cl)(Cl)Cl (configuration not stated),12.3,7.5,0.1,97.8*,70.2*,
O=[N+]([O-])c1ccc2nc(NS(=O)(=O)c3ccc(F)cc3)sc2c1,/,-3.0,-0.1,1.6,/,
NC(N)=N/N=C/c1cc([N+](=O)[O-])ccc1O,/,-8.6,0.5,-2.8,/,
O=C(O)c1ccc(/C=N/NC(=O)c2cc3ccccc3cc2O)cc1,-5.9,3.3,-0.2,-0.8,/,
CC(=O)Nc1cccc(-c2ccnc3c2CC(C)(C(=O)NCc2cccc(Cl)c2)O3)c1 (configuration not stated),19.8,1.5,0.1,-1.3,/,
Cc1cccc(NC(=S)NCC(C)CSc2ccc(Cl)cc2)c1 (configuration not stated),-17.8,-5.5,1.1,89.3*,93.8*,
O=S(=O)(NCC1CCCO1)c1ccc(-c2ccc(S(=O)(=O)NCC3CCCO3)cc2)cc1 (configuration not stated),-37.5,3.0,7.4*,86.4*,100.7*,
COc1cc(NC(=O)c2cccc3c2C(=O)N(C2CCCCC2)C3)cc(OC)c1OC,/,-6.5,-0.7,-0.2,/,
SMILES,H9c2 TAG inh,NadD block,aDG glyco act,MPTP inh,MPTP counter,others
O=C1Nc2ccccc2N(C(=O)c2ccc3ccccc3c2)C1c1nc2ccccc2[nH]1 (configuration not stated),/,10.7,0.0,-2.5,/,
COC(=O)c1cccc(NC(=S)NCc2ccc(Cl)cc2)c1,/,-6.7,0.0,94.0*,106.7*,
COc1ccc(/C=N/NC(=O)C(=O)/C=C2\NC3(CCCC3)Cc3ccccc32)cc1,/,7.4,0.1,-0.7,/,
Cc1cccnc1NC(=S)Nc1ccc(Cl)c(Cl)c1,8.9,-0.8,-0.1,89.6*,96.5*,
CCCc1ccc(C2C3=C(CC(C)(C)CC3=O)NC3=C2C(=O)c2ccccc23)cc1 (configuration not stated),/,13.3,0.2,80.7*,52.4*,
Clc1ccc(/C=C\c2nccc3c2[nH]c2ccccc23)cc1,22.1,13.5,1.0,70.4*,83.1*,
Cc1cc(C(=O)NNC(=O)CCCOc2ccccc2)c(C)o1,3.8,-1.8,-0.2,-0.6,/,
CCOc1ccc2[nH]c3nc(SCC(=O)NC4CC4)nnc3c2c1,/,-0.1,-0.1,-0.8,/,
CN(C(=O)CSc1ncnc2sc3c(c12)CCCC3)C1CCS(=O)(=O)C1 (configuration not stated),-16.3,-0.2,-0.2,0.2,/,
c1cncc(-c2nc3cc4ccccc4cc3[nH]2)c1,/,-6.6,0.1,2.0,/,
CN(CC(=O)Nc1ccccc1Cl)C(=O)COC(=O)Cc1ccc(F)cc1,15.6,6.1,-0.5,-0.5,/,
C[n+]1ccc(/C=N/Nc2nc(Cl)c(C#N)c(Cl)c2Cl)cc1,2.9,5.5,-0.3,103.3*,75.9*,
CN(C)CCCN(C(=O)c1ccc(S(=O)(=O)N2CCCCC2)cc1)c1nc2cc3c(cc2s1)OCO3,1.5,1.0,-0.2,0.8,/,
Cc1nc(Cl)c(C(=O)NC(=O)Nc2cccc(C(F)(F)F)c2)c(C)c1[N+](=O)[O-],-0.6,-0.3,0.5,97.3*,89.5*,
O=[N+]([O-])c1cccc(NC(=S)NCCc2ccccc2)c1,-28.3,-2.4,1.6,95.2*,95.6*,
Cn1nc(C(C)(C)C)c([N+](=O)[O-])c1C(=O)Nc1ccc(Br)cc1,-3.1,-10.9,0.0,80.5*,93.2*,
Cc1ccc(NC(=S)Nc2nc(CC(=O)Nc3ccccc3)cs2)cc1,-19.5,14.2,1.3,77.7*,83.9*,
Fc1cccc(NC(=S)NCCc2ccccc2)c1,/,-3.9,1.4,71.2*,87.0*,
OC(c1ccc(F)c(F)c1)c1nc(-c2ccc3c(c2)OCO3)cs1 (configuration not stated),-7.6,-5.6,0.0,0.8,/,
C=CCN=c1scc(-c2ccc3c(c2)NC(=O)CO3)n1/N=C(\C)c1ccccn1,27.8,1.2,0.7,94.9*,62.2*,
O=C(NNC1=C(C(=O)C(F)(F)F)CCC1)c1ccc(Br)cc1,/,-10.9,-0.3,93.0*,74.6*,
COc1ccc(C=Nc2ccc3[nH]ncc3c2)c(O)c1,-18.9,-0.6,0.8,0.0,/,
